The sample as a whole holds a higher share of hits than the screen did.
HT1080-NT tox – kills 2HG-producing HT-1080-NT fibrosarcoma cells. HT-1080-NT fibrosarcoma viability, CellTiter-Glo ATP luminescence, 48 h. Potency, µM (top dose mostly 46.1 µM), hits mostly cytotoxic. hit rate 1.6% among 360,000. AID 686970;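 further: NT is the 2HG producing partner of a matched IDH1 knockdown line; nearly all actives have a fitted effect of over 55% in size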
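Luminescent CellTiter-Glo readout after 48 hours of compound exposure at 37 degrees C defined viability of HT-1080-NT cells. Activity was normalized to DMSO wells and cell-free media wells; concentration-response curves were fitted and assigned curve classes.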
IL1B secr inh – inflammasome signaling inhibition, IL-1 beta readout; THP-1 LPS/ATP IL-1B secretion, AlphaLISA, 16 h; active compounds read low; activity change, % at 57.5 µM; hit rate 4.7% among 360,000; in the data active means activity change below about -50%; inconclusive means mostly about -30% to -49%
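Secreted IL-1B measured by AlphaLISA bead assay after 16 h compound exposure of THP-1 cells; compounds (final up to 57.5 uM) added 1 h before LPS (250 ng/mL) and ATP (1.25 mM) stimulation; lower signal means less secretion.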
HT1080 IDH1KD tx – toxicity to HT-1080 IDH1 knockdown cells (counter line); Potency, µM (highest dose often 46.1 µM), actives largely listed as cytotoxic; hit rate 2% among 360,000; HT-1080 IDH1 knockdown viability, ATP luminescence, 48 h; AID 686971
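IDH1KD HT-1080 cells, 750/well, RPMI + 5% FBS; compound pinned after 2 h settling; 48 h, 37 °C; CellTiter-Glo luminescence; % activity normalised to DMSO and no-cell wells; curves fitted, classed by r2 and efficacy.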
DT40 TDP1 CPT – DT40-hTDP1 cell growth loss with CPT; chicken DT40 Tdp1-/-;hTDP1 cells + 20 nM CPT, ATP luminescence, 48 h; Potency, µM (series often up to 46.2 µM), most hits filed as inhibitors; hit rate 12% among 420,000; AID 686979; further: nearly all actives have a fitted effect of over 55% in size
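Chicken DT40 Tdp1-/- cells complemented with human TDP1, 400 cells/well, exposed to compounds plus 20 nM camptothecin for at least 48 h at 37 C; viability read as ATP content by CellTiter-Glo luminescence.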
TDP1 cell noCPT – qHTS for Inhibitors of human tyrosyl-DNA phosphodiesterase 1 (TDP1): qHTS in cells in absence of CPT | DT40 Tdp1-/- hTDP1 cells, no CPT, ATP luminescence, 48 h | Potency, µM (doses to about 46.2 µM), hits mostly inhibitors | hit rate 15% among 420,000; further: nearly all actives have a fitted effect of over 55% in size
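Compound effects on proliferation are scored in DT40 Tdp1-/-;hTDP1 cells in the absence of CPT. ATP levels (CellTiter-Glo luminescence) are recorded after a ≥48 hr, 37 °C incubation.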
ALOX12 inh – blocks human arachidonate 12S-lipoxygenase; hit rate 1.1% among 580,000; AID 1671190; P18054; purified 12hLO, xylenol orange hydroperoxide absorbance; Potency, µM (doses to about 108 µM), actives largely listed as inhibitors
Target sequence (P18054 whole entry, looked up): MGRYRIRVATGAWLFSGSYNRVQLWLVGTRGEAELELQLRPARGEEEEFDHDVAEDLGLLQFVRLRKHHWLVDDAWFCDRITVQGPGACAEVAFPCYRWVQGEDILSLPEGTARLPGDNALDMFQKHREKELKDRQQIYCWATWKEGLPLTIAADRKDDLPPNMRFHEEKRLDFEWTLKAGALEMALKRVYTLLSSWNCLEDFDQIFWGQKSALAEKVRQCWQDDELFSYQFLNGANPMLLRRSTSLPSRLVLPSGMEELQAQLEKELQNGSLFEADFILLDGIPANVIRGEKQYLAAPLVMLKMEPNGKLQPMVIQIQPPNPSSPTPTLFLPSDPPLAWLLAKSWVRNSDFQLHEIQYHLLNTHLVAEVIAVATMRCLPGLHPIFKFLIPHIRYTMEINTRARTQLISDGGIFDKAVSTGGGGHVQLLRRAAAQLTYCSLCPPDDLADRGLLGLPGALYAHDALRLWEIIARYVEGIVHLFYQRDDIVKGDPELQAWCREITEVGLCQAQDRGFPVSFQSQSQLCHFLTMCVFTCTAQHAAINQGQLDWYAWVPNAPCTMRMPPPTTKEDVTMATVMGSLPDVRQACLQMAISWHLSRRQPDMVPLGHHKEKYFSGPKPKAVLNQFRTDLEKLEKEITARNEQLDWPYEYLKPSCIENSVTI
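Purified human 12hLO at 150 nM in 25 mM Hepes, 0.01% Triton X-100, pH 7.0, preincubated 15 min at room temperature with compound. Reaction started with 40 uM arachidonic acid, 30 min at room temperature. Hydroperoxide measured by Fe-xylenol orange, 573/405 nm absorbance ratio.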
Hits are given with their value; . = inactive; ? = inconclusive; / = not tested or not shown; ! = not confirmed by another sample; [ ] = another dose, or the depositor's remark. Unless noted, the call rests on the fitted dose curve; in most records, active means well fitted curve in the direction sought with a large enough effect; inconclusive means small, poorly fitted or top-dose-only effect, or another doubt; inactive means no such curve, though single readings can be large; an effect the other way counts as inactive or inconclusive.

SMILES | HT1080-NT tox | IL1B secr inh | HT1080 IDH1KD tx | DT40 TDP1 CPT | TDP1 cell noCPT | ALOX12 inh
COc1ccccc1CCn1cnc(-c2ccc(Br)cc2)c1C(C)C | 23µM | . | 23µM | 15µM | 18µM | ?
CC(=O)c1c(C)oc2ccc(N(C(C)=O)S(=O)(=O)c3ccc(Cl)c([N+](=O)[O-])c3)cc12 | ? | -117 | 6.5µM | ? | ? | .
COc1ccccc1-c1ccc2ncnc(NCc3cccnc3)c2c1 | / | / | / | 8.2µM | 6.5µM | ?
Cc1cc(=O)oc2cc(OCc3nc(CC(C)C)no3)ccc12 | / | / | / | / | / | .
Cc1cc(-c2ccc(C(C)C)c(S(=O)(=O)N3CCN(c4ccccn4)CC3)c2)on1 | . | . | . | 18µM | 21µM | .
COc1ccc(NC(=O)Cc2csc(NC(=O)Nc3ccccc3OC)n2)cc1 | . | . | . | 25.9µM | 23.1µM | .
Cc1ccc(OCc2nc3ccccc3n2C(C(=O)Nc2c(C)cccc2C)C2CC2)cc1 (stereo not drawn) | ? | . | ? | ? | ? | .
COC(=O)CCCn1cc(CN2CC(N3CCN(Cc4cccc(C)c4)CC3)CS2(=O)=O)nn1 (stereo not drawn) | . | . | . | . | . | 7.08µM
Cc1nc(NCCC(C)C)sc1C(=O)NCc1ccco1 | / | / | / | / | / | .
CCC1CCCCN1CCCNC(=O)CN1C(=O)CSc2ccc(S(=O)(=O)N3CCC(C)CC3)cc21 (stereo not drawn) | . | . | . | ? | 23.1µM! | .
Cc1ccccc1/C=C/C1=NCCN1 | . | -92 | . | . | . | ?
Cc1cccnc1C(c1ccc(F)cc1)N(C)C(=O)C1CCN(CCOc2ccc(Cl)cc2Cl)CC1 (stereo not drawn) | ? | -56 | . | 26µM | 21µM | ?
Cc1ccc(C)c(N=Nc2ccc(O)c3ncccc23)c1 | ? | . | ? | 2.06µM | 2.06µM | ?
Nc1nonc1-c1nc2ccccc2n1CC(=O)N1CCN(c2ccc(F)cc2)CC1 | . | . | . | ? | 12.6µM | .
CCC(=O)N1CCN(c2ccc(NC(=O)c3cc4ccccc4cc3OC)cc2Cl)CC1 | / | / | / | / | / | .
Cc1cccc(CNc2cc(-c3cccc(NS(C)(=O)=O)c3)ncn2)c1 | / | / | / | ? | ? | 35µM
CCc1noc(C)c1C(=O)OC(C)C(=O)c1c[nH]c2ccccc12 (stereo not drawn) | / | / | / | / | / | .
CN(Cc1cccnc1)c1nc2c(c(=O)[nH]1)CCN(Cc1cc(Cl)ccc1F)CC2 | / | / | / | / | / | .
CC(=O)N1CCCc2cc(S(=O)(=O)N3CCN(c4ccccc4F)CC3)ccc21 | / | / | / | 21µM | 21µM | .
CCc1cccc2c(C(CC(=O)NC(C)C(C)C)c3ccc(OC)c(OC)c3)c[nH]c12 (stereo not drawn) | / | / | / | / | / | .
COc1ccc(C)cc1NC(=O)Cn1c(=O)oc2ccccc21 | . | . | . | 9.2µM | 2.1µM | .
C[C@H](CO)NC(=O)[C@H](C)[C@H]1C[C@]1(C)[C@H](NC(=O)OCc1ccccc1)c1ccccc1 | . | . | . | ? | ? | .
COc1cc2c(cc1OC)C(C)N(C(=O)c1cc3c(=O)oc4ccc(C)cc4c3s1)CC2 (stereo not drawn) | . | . | . | 13µM | 14.6µM | .
Cc1cc(C)c(S(=O)(=O)NCCc2cc3ccc(C)c(C)c3[nH]c2=O)c(C)c1 | . | . | . | ? | 18µM | .
CC(=O)c1cccc(Nc2cc(C)nc3ccccc23)c1 | . | . | . | ? | . | .
SMILES | HT1080-NT tox | IL1B secr inh | HT1080 IDH1KD tx | DT40 TDP1 CPT | TDP1 cell noCPT | ALOX12 inh
N=c1c(C(=O)NC2CCCCC2)cc2c(=O)n3ccccc3nc2n1CCc1ccccc1 | . | . | . | ? | 21µM | .
O=C(CCC1CCCC1)NCC12CC3CC(CC(C3)C1)C2 | / | / | / | / | / | .
COCCNC(=O)CN1CCN(c2cc(-c3nc4ccccc4s3)c3ccccc3n2)CC1 | / | / | / | / | / | .
Cc1csc2c(N3CCN(C(=O)Nc4ccc(Cl)c(Cl)c4)CC3)ncnc12 | . | -78.5 | ? | ? | 20.6µM | ?
CN(CC(=O)NCc1ccc(F)cc1)Cc1ccc(Br)cc1 | . | -72 | . | . | ? | .
CCOC(=O)C1(Cc2ccccc2)CCN(Cc2cccc3nccnc23)CC1 | . | -64.0 | . | ? | 18.4µM | .
FC(F)(F)c1cc(CCN2C(=S)NC[C@@H]2Cc2ccccc2)cc(C(F)(F)F)c1 | ? | . | ? | ? | ? | ?
Cc1noc(C)c1COc1ccccc1C(=O)N1CCN(S(=O)(=O)c2ccc(F)c(F)c2)CC1 | . | . | . | . | . | .
COC(=O)c1ccccc1NC(=O)c1ccc(COc2cccc3ccccc23)o1 | . | . | . | ? | ? | 44.7µM
O=C(Nc1ccccc1N1CCCCC1)c1ccc(-c2ccc(Cl)cc2)o1 | 2.1µM | . | 2.1µM | 3.3µM | 4.1µM | .
Cc1cc(Cl)ccc1OCC(=O)OCC(=O)Nc1ccccc1 | / | / | / | / | / | .
CC(CC(=O)N1CCN(C(=O)c2ccccc2)CC1)c1ccccc1 (stereo not drawn) | . | . | . | . | . | .
O=C1NC(=S)N(C(=O)c2ccc(F)cc2)/C1=C/c1cccnc1 | ? | . | . | . | ? | .
CCCn1c(O)c(N=NC(=O)CNC(=O)c2cccnc2)c2ccccc21 | . | . | . | . | . | .
Cc1cc(=O)c(C(=O)Nc2nnc(C(C)C)s2)nn1-c1ccc(Cl)cc1 | / | / | / | / | / | .
Clc1cccc(N2CCN(c3ncnc4c3nc3n4CCCC3)CC2)c1 | / | / | / | 16µM | 21µM | .
CC(C)OCc1cc(CN2CCN(c3ccccc3)CC2)c(O)c2ncccc12 | / | / | / | 4.61µM | 3.26µM | ?
c1ccc(-n2ncc3c(NCC4CCCO4)ncnc32)cc1 (stereo not drawn) | . | . | . | ? | ? | .
CC(C)(CN1CCN(C(c2ccccc2)c2ccccc2)CC1)NS(=O)(=O)c1ccccc1 | . | . | . | 23µM | 16µM | .
C/C(=N\NC(=O)c1c(Br)c(C)nn1C)c1cccc(NC(=O)C2CCC2)c1 | . | . | . | . | ? | .
C/C(=N\NC(=O)c1c(Cl)c(C)nn1C)c1ccc(NC(=O)C2CCC2)cc1 | 1.64µM | . | 0.82µM | 0.651µM | 0.366µM | .
COc1ccc(CCNC(=O)COC(=O)CNS(=O)(=O)c2ccc(SC)c([N+](=O)[O-])c2)cc1 | . | . | . | . | . | .
CCCC(=O)N1CCCC(c2nc(-c3cccc(OC)c3)no2)C1 (stereo not drawn) | . | . | . | ? | ? | .
Cc1ccc(/C=C2\SC(=O)N(CCNC(=O)C3CSC4(C)CCC(=O)N34)C2=O)cc1 (stereo not drawn) | . | ? | . | ? | 15µM | ?
CC(C)(C)S(=O)N1Cc2cc(C(=O)N3CCOCC3)nc(-c3cccc(Br)c3)c2[C@H]1CCO (stereo partly drawn) | . | . | . | . | . | 5µM
N#CC1=C2SCN(c3ccc(F)cc3)CN2C(=O)CC1c1cccc(F)c1 (stereo not drawn) | . | . | . | ? | . | 6.31µM

Compound activity as filed in PubChem.
